Here are results for 39 compounds from PubChem BioAssay (NCI).

The structures appear in SMILES notation. “And” between values parts separate entries of the source, which are not always exact repeats. Equal values may be shown once. The panel holds about 79,000 compounds, 15% with a hit somewhere; the sample as a whole holds those more often. Where a structure was tested more than once in an assay, its records may differ in their call. The source made the active and inactive calls. Cut-off read from the data, not from the text of the source: active = growth inhibition above about 70%; inactive = the rest.

The first assay is described as follows: NCI Yeast Anticancer Drug Screen. Data for the sgs1 mgt1 strain (AID 161).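 Note: 0% = growth of cultures given vehicle only.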 As to conditions: S. cerevisiae sgs1 mgt1 strain, at 5.0 µM (retest, dose inferred, filed as 0.5), stronger effect = higher value. The gist of the method:
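Compounds are added to genetically altered yeast, and growth is compared with cultures given vehicle alone to give percent inhibition.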
For the compound `Cc1cc(C)c(O)c(C)c1.[Hg]`, the growth inhibition was 99% (active).

For the compound `CC(O)C(=O)O.CC(O)C(=O)O.[Ni]` (stereo not drawn), the growth inhibition is -1% (inactive).

On to `CC(=O)OC1C(=O)OCC23CCC4(C)OC4C2OC2CC(OC(=O)/C=C/C=C/C(=O)OCCC1C)C3(C)C21CO1` (stereo not drawn), for which the growth inhibition is 99% (active).

For the compound `CN1C(=O)CC[C@@]2(C)C1=CC[C@H]1[C@@H]3CC[C@H](O)[C@@]3(C)CC[C@@H]12`, the growth inhibition is 12% (inactive).

For the compound `CC[C@H](C)c1occ2c(O)c(C(=O)O)c(=O)cc-2c1C`, the growth inhibition is 99% (active).

On to `O=[N+]([O-])[O][Tl]([c]1ccccc1)[c]1ccccc1`, for which the growth inhibition was -4% (inactive).

`CCCC[CH2][Sn]([CH2]CCCC)[CH2]CCCC.CCCC[CH2][Sn]([CH2]CCCC)[CH2]CCCC`: the growth inhibition is 67% (inactive).

As to `Nc1cc(Cl)ccc1C(=O)c1ccccc1Cl`, the growth inhibition is 2% (inactive).

Consider `CC(Br)CN1CCOCC1` (stereo not drawn), for which the growth inhibition was 58% (inactive).

`C(CCC[Te][Te]CCCCCCOC1CCCCO1)CCOC1CCCCO1` (stereo not drawn): the growth inhibition is 7% (inactive).

On to `CN1CN(c2ccccc2)C2(CCN(C3Nc4ccccc4O3)CC2)C1=O` (stereo not drawn), for which the growth inhibition was -1% (inactive).

As to `[CH3][Sn]([CH3])([Cl])[c]1cc[c]([Sn]([CH3])([CH3])[Cl])cc1`, the growth inhibition was 6% (inactive).

Regarding `O=[C-]CCCCCC[C-]=O.[C-]#[O+].[C-]#[O+].[C-]#[O+].[C-]#[O+].[Fe+6].[Fe+6].[c-]1[c-][c-][cH-][c-]1.[c-]1[c-][c-][cH-][c-]1`, the growth inhibition is 1% (inactive).

Consider `CCOC(=O)NC(=S)[S][Sb]([S]C(=S)NC(=O)OCC)[S]c1nc2ccc(N=Nc3ccc(NS(=O)(=O)c4ccc(NC(=O)C(N5CC5)(N5CC5)N5CC5)cc4)cc3)cc2s1`, for which the growth inhibition is 46% (inactive).

For the compound `CCC[N+](CCC)(CCC)CCC.N#CN=C([SH2+])[SH2+].N#CN=C([SH2+])[SH2+].[Pt+2]`, the growth inhibition was 4% (inactive).

Consider `CCCCCCCC/C=C\CCCCCCCCN1CC(C(=O)[O][Pb]([CH2]C)([CH2]C)[CH2]C)CC1=O` (stereo not drawn), for which the growth inhibition was 10% (inactive).

Regarding `O=c1[nH]cc(Cn2cnc3ncccc3c2=O)c(=O)[nH]1`, the growth inhibition is -3% (inactive).

For `CC(C)(C)C1=CC(=C/C=C/c2cc(C(C)(C)C)[o+]c(C(C)(C)C)c2)C=C(C(C)(C)C)O1`, the growth inhibition was 99% (active).

With `S=C(S)N1CCCCC1`, the growth inhibition is 42% (inactive) and 15% (inactive).

For the compound `CN[C@H]1C[C@@H]2O[C@@](C)([C@H]1OC)n1c3ccccc3c3c4c(c5c6ccccc6n2c5c31)C(=O)NC4`, the growth inhibition was 97% (active).

Regarding `CC(C)(C)OOC(=O)c1ccccc1`, the growth inhibition was 14% (inactive).

Take `ClCCN(CCCl)CCN1c2ccccc2Sc2ccc3ccccc3c21`: the growth inhibition is 7% (inactive).

Regarding `CCOC(=O)c1ccccc1N`, the growth inhibition is -10% (inactive).

Turning to `Cn1cnc(C(=N)[Se])c1N`, the growth inhibition is 27% (inactive).

For `Cc1ccc(NP(=O)(Oc2ccccc2)N(CCCl)CCCl)cc1` (stereo not drawn), the growth inhibition was 8% (inactive).

Take `CCOC(=O)C1=C(C)NC(=O)NC1c1ccc(N(CCCl)CCCl)cc1Cl` (stereo not drawn): the growth inhibition is -3% (inactive).

As for `ClC(C[n+]1ccccc1)c1ccccc1` (stereo not drawn), the growth inhibition is 10% (inactive).

In the case of `CCCCCCCC1(c2ccc(N)cc2)CCC(=O)NC1=O` (stereo not drawn), the growth inhibition was 8% (inactive).

In the case of `COC(=O)C(CCCN=C(N)N[N+](=O)[O-])NC(=O)c1ccc2c(c1O)C(=O)c1ccccc1C2=O` (stereo not drawn), the growth inhibition was 6% (inactive).

For `Cc1cc(N(CCCl)CCCl)ccc1CN1CCCN(Cc2ccc(N(CCCl)CCCl)cc2C)C1c1ccc(N(CCCl)CCCl)cc1C`, the growth inhibition was 2% (inactive).

Turning to `c1ccc([CH2][Pb]([c]2ccccc2)([c]2ccccc2)[c]2ccccc2)cc1`, the growth inhibition is 97% (active).

As for `C[CH2][Sn][CH2]C.c1cc[c]([Ge]([c]2ccccc2)[c]2ccccc2)cc1.c1cc[c]([Sn]([c]2ccccc2)[c]2ccccc2)cc1`, the growth inhibition was 100% (active).

Regarding `CCC1(C2=CCCCC2)C(=O)NC(=S)NC1=O`, the growth inhibition was 22% (inactive).

Consider `N#CC(=C=N)N=C(F)C(C#N)=C(C#N)C#N`, for which the growth inhibition was 13% (inactive).

As to `N#C[SH2+].N#C[SH2+].N#C[SH2+].N#C[SH2+].[Cu+2].c1ccc(C[P+](c2ccccc2)(c2ccccc2)c2ccccc2)cc1`, the growth inhibition was 21% (inactive).

On to `CC#N.FC(F)(F)C#CC(F)(F)F.FC(F)(F)C#CC(F)(F)F.FC(F)(F)C#CC(F)(F)F.[W]`, for which the growth inhibition is 90% (active).

In the case of `CC(C)c1cccc(C(C)C)c1NC(=O)C(=O)CC(=O)CC(c1ccccc1)c1c(O)c2ccccc2oc1=O` (stereo not drawn), the growth inhibition was 11% (inactive).

For the compound `CCN(CCCl)c1ccc(/C=C/C2=[N+](C)c3ccccc3C2(C)C)c(C)c1`, the growth inhibition was -8% (inactive).

For `Cc1cc(C)[n+](CCOc2ccc(/C(=C(/Cl)c3ccccc3)c3ccccc3)cc2)c(C)c1`, the growth inhibition was 73% (active).

The same assay, now with this note: S. cerevisiae sgs1 mgt1 strain, at 50.0 µM (retest, dose inferred, filed as 5.0), stronger effect = higher value.
In the case of `Cc1cc(C)c(O)c(C)c1.[Hg]`, the growth inhibition was 99% (active).

As to `CC(O)C(=O)O.CC(O)C(=O)O.[Ni]` (stereo not drawn), the growth inhibition is 4% (inactive).

Turning to `CC(=O)OC1C(=O)OCC23CCC4(C)OC4C2OC2CC(OC(=O)/C=C/C=C/C(=O)OCCC1C)C3(C)C21CO1` (stereo not drawn), the growth inhibition is 99% (active).

Consider `CN1C(=O)CC[C@@]2(C)C1=CC[C@H]1[C@@H]3CC[C@H](O)[C@@]3(C)CC[C@@H]12`, for which the growth inhibition was 79% (active).

On to `CC[C@H](C)c1occ2c(O)c(C(=O)O)c(=O)cc-2c1C`, for which the growth inhibition is 99% (active).

For the compound `O=[N+]([O-])[O][Tl]([c]1ccccc1)[c]1ccccc1`, the growth inhibition is 56% (inactive).

With `CCCC[CH2][Sn]([CH2]CCCC)[CH2]CCCC.CCCC[CH2][Sn]([CH2]CCCC)[CH2]CCCC`, the growth inhibition was 100% (active).

Take `Nc1cc(Cl)ccc1C(=O)c1ccccc1Cl`: the growth inhibition is 98% (active).

For the compound `CC(Br)CN1CCOCC1` (stereo not drawn), the growth inhibition was 94% (active).

Consider `C(CCC[Te][Te]CCCCCCOC1CCCCO1)CCOC1CCCCO1` (stereo not drawn), for which the growth inhibition is 19% (inactive).

As for `CN1CN(c2ccccc2)C2(CCN(C3Nc4ccccc4O3)CC2)C1=O` (stereo not drawn), the growth inhibition was 30% (inactive).

Consider `[CH3][Sn]([CH3])([Cl])[c]1cc[c]([Sn]([CH3])([CH3])[Cl])cc1`, for which the growth inhibition was 80% (active).

Take `O=[C-]CCCCCC[C-]=O.[C-]#[O+].[C-]#[O+].[C-]#[O+].[C-]#[O+].[Fe+6].[Fe+6].[c-]1[c-][c-][cH-][c-]1.[c-]1[c-][c-][cH-][c-]1`: the growth inhibition is 98% (active).

`CCOC(=O)NC(=S)[S][Sb]([S]C(=S)NC(=O)OCC)[S]c1nc2ccc(N=Nc3ccc(NS(=O)(=O)c4ccc(NC(=O)C(N5CC5)(N5CC5)N5CC5)cc4)cc3)cc2s1`: the growth inhibition was 99% (active).

Consider `CCC[N+](CCC)(CCC)CCC.N#CN=C([SH2+])[SH2+].N#CN=C([SH2+])[SH2+].[Pt+2]`, for which the growth inhibition was 39% (inactive).

As to `CCCCCCCC/C=C\CCCCCCCCN1CC(C(=O)[O][Pb]([CH2]C)([CH2]C)[CH2]C)CC1=O` (stereo not drawn), the growth inhibition was 79% (active).

Regarding `O=c1[nH]cc(Cn2cnc3ncccc3c2=O)c(=O)[nH]1`, the growth inhibition is -1% (inactive).

Turning to `CC(C)(C)C1=CC(=C/C=C/c2cc(C(C)(C)C)[o+]c(C(C)(C)C)c2)C=C(C(C)(C)C)O1`, the growth inhibition is 94% (active).

For `S=C(S)N1CCCCC1`, the growth inhibition was 99% (active) and 41% (inactive).

As for `CN[C@H]1C[C@@H]2O[C@@](C)([C@H]1OC)n1c3ccccc3c3c4c(c5c6ccccc6n2c5c31)C(=O)NC4`, the growth inhibition was 99% (active).

For the compound `CC(C)(C)OOC(=O)c1ccccc1`, the growth inhibition is 93% (active).

For `ClCCN(CCCl)CCN1c2ccccc2Sc2ccc3ccccc3c21`, the growth inhibition was 81% (active).

In the case of `CCOC(=O)c1ccccc1N`, the growth inhibition was 1% (inactive).

As for `Cn1cnc(C(=N)[Se])c1N`, the growth inhibition is 53% (inactive).

For the compound `Cc1ccc(NP(=O)(Oc2ccccc2)N(CCCl)CCCl)cc1` (stereo not drawn), the growth inhibition was 20% (inactive).

Consider `CCOC(=O)C1=C(C)NC(=O)NC1c1ccc(N(CCCl)CCCl)cc1Cl` (stereo not drawn), for which the growth inhibition was 34% (inactive).

Consider `ClC(C[n+]1ccccc1)c1ccccc1` (stereo not drawn), for which the growth inhibition is 35% (inactive).

With `CCCCCCCC1(c2ccc(N)cc2)CCC(=O)NC1=O` (stereo not drawn), the growth inhibition is 96% (active).

For the compound `COC(=O)C(CCCN=C(N)N[N+](=O)[O-])NC(=O)c1ccc2c(c1O)C(=O)c1ccccc1C2=O` (stereo not drawn), the growth inhibition was 18% (inactive).

Consider `Cc1cc(N(CCCl)CCCl)ccc1CN1CCCN(Cc2ccc(N(CCCl)CCCl)cc2C)C1c1ccc(N(CCCl)CCCl)cc1C`, for which the growth inhibition is 99% (active).

Consider `c1ccc([CH2][Pb]([c]2ccccc2)([c]2ccccc2)[c]2ccccc2)cc1`, for which the growth inhibition was 98% (active).

For the compound `C[CH2][Sn][CH2]C.c1cc[c]([Ge]([c]2ccccc2)[c]2ccccc2)cc1.c1cc[c]([Sn]([c]2ccccc2)[c]2ccccc2)cc1`, the growth inhibition was 98% (active).

Turning to `CCC1(C2=CCCCC2)C(=O)NC(=S)NC1=O`, the growth inhibition was 77% (active).

Turning to `N#CC(=C=N)N=C(F)C(C#N)=C(C#N)C#N`, the growth inhibition was 86% (active).

As to `N#C[SH2+].N#C[SH2+].N#C[SH2+].N#C[SH2+].[Cu+2].c1ccc(C[P+](c2ccccc2)(c2ccccc2)c2ccccc2)cc1`, the growth inhibition was 91% (active).

Regarding `CC#N.FC(F)(F)C#CC(F)(F)F.FC(F)(F)C#CC(F)(F)F.FC(F)(F)C#CC(F)(F)F.[W]`, the growth inhibition is 99% (active).

In the case of `CC(C)c1cccc(C(C)C)c1NC(=O)C(=O)CC(=O)CC(c1ccccc1)c1c(O)c2ccccc2oc1=O` (stereo not drawn), the growth inhibition was 11% (inactive).

Take `CCN(CCCl)c1ccc(/C=C/C2=[N+](C)c3ccccc3C2(C)C)c(C)c1`: the growth inhibition is 98% (active).

Take `Cc1cc(C)[n+](CCOc2ccc(/C(=C(/Cl)c3ccccc3)c3ccccc3)cc2)c(C)c1`: the growth inhibition was 73% (active).
